SMILES strings stand for the structures. Results filed as inconclusive are left out. Active and inactive are the calls of the source. The calls were made as follows, unless noted: active = hit-call score of the fitted dose curve at least 0.9, where 1 is the maximum; inactive = score below 0.9.

For eight molecules, outcome and AC50 results are on record in PubChem BioAssay (EPA / NIEHS).

Assay [1] can be described thus: ATG_PPRE_CIS: Attagene CIS-FACTORIAL HepG2 Assay for human Peroxisome Proliferator-activated Response Element (PPRE) (AID 2282958). As to conditions: HepG2 PPRE cis-element reporter, Attagene transcription factor profiling; actives raise or lower the signal. The procedure, abridged:
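After human HepG2 hepatoma cells were transiently transfected with cis-promoter reporter constructs, they were exposed to test chemicals for 24 hours. Reporter RNA was then reverse-transcribed, PCR-amplified, FAM-labeled, HpaI-digested and quantified by capillary electrophoresis.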

Assay [2] is described as follows: ATG_RORE_CIS: Attagene CIS-FACTORIAL HepG2 Assay for human RAR-related Orphan Receptor Element (RORE) (AID 2282959). As to conditions: HepG2 Attagene cis-factorial RORE reporter, mRNA; actives raise or lower the signal. A digest of the protocol: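 Measured here: transcript induction of a cis-regulated reporter in HepG2 cells transiently transfected via FuGene 6. After 24 h, RNA was processed by RT-PCR and fluorescent capillary electrophoresis; DMSO defined baseline activity.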

Assay [3] can be described thus: ATG_Sox_CIS: Attagene CIS-FACTORIAL HepG2 Assay for human SRY-box transcription factor (SOX) (AID 2282960). The settings on record: HepG2 Attagene cis-factorial SOX reporter, mRNA; actives raise or lower the signal. The procedure, abridged:
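Using transiently transfected HepG2 cells, reporter transcription driven by cis elements was assessed 24 h after dosing. Signal was fluorescence of capillary-separated RT-PCR products, with DMSO defining baseline activity.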

Assay [4] addresses Transcription factor Sp1 (Homo sapiens) (UniProt P08047). Put plainly: ATG_Sp1_CIS: Attagene CIS-FACTORIAL HepG2 Assay for human Specificity Protein 1 (Sp1) (AID 2282961). As to conditions: HepG2 Sp1 cis-reporter transcription, actives raise or lower the signal. A digest of the protocol:
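After transient transfection of HepG2 cells with cis-promoter reporter units and 24 h chemical treatment, reporter transcripts were quantified by RT-PCR and capillary electrophoresis fluorescence. Gain- and loss-of-signal fitted against DMSO.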

For assay [5], the target named is Signal transducer and activator of transcription 3 (Homo sapiens) (UniProt P40763). Put plainly: ATG_STAT3_CIS: Attagene CIS-FACTORIAL HepG2 Assay for human Signal Transducer and Activator of Transcription 3 (STAT3) (AID 2282963). The settings on record: HepG2, Attagene cis-factorial STAT3 reporter transcription; actives raise or lower the signal. The procedure, abridged:
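Transcript-level reporter assay. HepG2 transient MRTU transfection, 24 h exposure, fluorescence detection after RT-PCR and CE; DMSO baseline.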

Assay [6] can be described thus: ATG_TA_CIS: Attagene CIS-FACTORIAL HepG2 Assay for human TA Basal Promoter (AID 2282964). As to conditions: HepG2 Attagene CIS-factorial TA basal promoter reporter; actives raise or lower the signal. The procedure, abridged:
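Multiplexed mRNA reporter assay, HepG2, 24 h. Reporter cDNA amplified, 6-FAM primer-extended, HpaI-cut, CE-sized; DMSO = negative control and baseline.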

A short description of assay [7]: ATG_TCF_b_cat_CIS: Attagene CIS-FACTORIAL HepG2 Assay for human T-Cell-Factor with beta-catenin (TCF/b-cat) (AID 2282965). As to conditions: HepG2 TCF/beta-catenin cis-reporter transcription, actives raise or lower the signal. A digest of the protocol:
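HepG2 cells transiently transfected with multiple cis-promoter-regulated reporter transcription units, so endogenous transcription factor activity is measured. Reporter mRNA read 24 hours after dosing by RT-PCR, fluorescent labelling and capillary electrophoresis; bidirectional fitting against DMSO.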

A short description of assay [8]: ATG_TAL_CIS: Attagene CIS-FACTORIAL HepG2 Assay for human TAL Basal Promoter (AID 2282966).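 Also: background control endpoint measuring basal TAL promoter reporter mRNA not a specific factor.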 The settings on record: HepG2 Attagene cis-factorial TAL promoter reporter; actives raise or lower the signal. The procedure, abridged:
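In this cell-based multiplex, HepG2 liver cells bearing cis-promoter reporter constructs are dosed for 24 hours. Total RNA is reverse-transcribed and amplified, labelled fragments are sized by capillary electrophoresis, and signal changes are fitted bidirectionally versus DMSO.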

The nature of assay [9]: ATG_TGFb_CIS: Attagene CIS-FACTORIAL HepG2 Assay for human Transforming Growth Factor (TGF) (AID 2282967). As to conditions: HepG2 Attagene CIS TGFb reporter, mRNA transcription; actives raise or lower the signal. A digest of the protocol:
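Transcript-level reporter readout: HepG2 transfectants, 24 h exposure, RNA to cDNA, reporter-specific PCR, fluorescent primer extension, capillary sizing against ROX standards. Gain- or loss-of-signal relative to DMSO.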

Assay [10] can be described thus: ATG_VDRE_CIS: Attagene CIS-FACTORIAL HepG2 Assay for human Vitamin D Receptor Element (VDRE) (AID 2282968). The settings on record: HepG2 VDRE cis-reporter transcription, actives raise or lower the signal. The procedure, abridged: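 RT-PCR/CE readout of reporter mRNA; HepG2, transient transfection, 24 h dosing; DMSO baseline; bidirectional analysis.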
Assay [11] concerns the target Estrogen receptor (Homo sapiens) (UniProt P03372). Put plainly: ATG_ERa_TRANS: Attagene TRANS-FACTORIAL HepG2 Assay for human Estrogen Receptor alpha (ERa) (AID 2282970; active = hit-call score of the fitted dose curve at least 0.9, where 1 is the maximum). The settings on record: HepG2 Attagene TRANS ERa GAL4 reporter, mRNA. A digest of the protocol: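 After 24 h of compound treatment, RNA from HepG2 cells bearing transfected GAL4-UAS reporter constructs is converted to cDNA, amplified and fluorescently labelled. Capillary electrophoresis resolves the ERa-linked reporter; DMSO serves as negative control.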

For assay [12], the target named is Steroid hormone receptor ERR1 (Homo sapiens) (UniProt P11474). Put plainly: ATG_ERRa_TRANS: Attagene TRANS-FACTORIAL HepG2 Assay for human Estrogen-Related Receptor alpha (ERRa) (AID 2282971; active = hit-call score of the fitted dose curve at least 0.9, where 1 is the maximum). As to conditions: HepG2 Attagene TRANS reporter, ERRa transactivation. The procedure, abridged: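 Transfected HepG2, 24 h dosing, ERRa-Gal4 chimera driving GAL4-UAS reporter. Readout: reporter mRNA via RT-PCR plus capillary electrophoresis (fluorescence). Positive direction vs DMSO control.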
Sequence of Steroid hormone receptor ERR1 (Homo sapiens) (P11474 whole entry, looked up, the tested form may be a part): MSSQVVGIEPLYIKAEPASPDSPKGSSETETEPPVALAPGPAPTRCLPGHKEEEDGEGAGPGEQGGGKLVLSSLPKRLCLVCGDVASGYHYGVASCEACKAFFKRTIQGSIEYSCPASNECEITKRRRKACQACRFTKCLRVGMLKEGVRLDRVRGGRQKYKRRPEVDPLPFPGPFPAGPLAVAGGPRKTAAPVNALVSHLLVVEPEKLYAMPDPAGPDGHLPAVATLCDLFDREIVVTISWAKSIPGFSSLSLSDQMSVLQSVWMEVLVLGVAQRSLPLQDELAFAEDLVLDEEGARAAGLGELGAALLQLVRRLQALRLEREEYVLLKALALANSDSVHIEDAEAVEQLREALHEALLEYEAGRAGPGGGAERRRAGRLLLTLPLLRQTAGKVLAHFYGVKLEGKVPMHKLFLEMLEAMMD

A short description of assay [13]: ATG_GAL4_TRANS: Attagene TRANS-FACTORIAL HepG2 Assay for GAL4 (Internal Marker) (AID 2282976; active = hit-call score of the fitted dose curve at least 0.9, where 1 is the maximum). The settings on record: HepG2 Attagene TRANS GAL4 internal marker reporter. A digest of the protocol: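 RT-PCR/capillary electrophoresis readout of reporter mRNA. HepG2, transient MRTU transfection (GAL4-UAS reporters), 24 h compound exposure. Background-control endpoint, positive direction vs DMSO baseline.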

The target of assay [14] is Estrogen-related receptor gamma (Homo sapiens) (UniProt P62508). Put plainly: ATG_ERRg_TRANS: Attagene TRANS-FACTORIAL HepG2 Assay for human Estrogen-Related Receptor gamma (ERRg) (AID 2282977; active = hit-call score of the fitted dose curve at least 0.9, where 1 is the maximum;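 also: hits increase reporter signal over DMSO so potencies reflect activators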). As to conditions: HepG2 Attagene TRANS reporter, ERRg transactivation. A digest of the protocol:
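HepG2 cells transiently transfected with multiplexed GAL4-UAS reporter units driven by chimeric NR-Gal4 proteins; 24 h exposure. Reporter mRNA quantified by RT-PCR, fluorescent labelling, HpaI digestion and capillary electrophoresis; gain of signal vs DMSO.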

Assay [15] deals with Bile acid receptor (Homo sapiens) (UniProt Q96RI1). Put plainly: ATG_FXR_TRANS: Attagene TRANS-FACTORIAL HepG2 Assay for Farnesoid X Receptor (FXR) (AID 2282979; active = hit-call score of the fitted dose curve at least 0.9, where 1 is the maximum;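 also: hits raise reporter mRNA above DMSO so AC50 marks FXR activation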). The settings on record: HepG2 Attagene TRANS FXR-GAL4 reporter transcription. The procedure, abridged:
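Read-out: fluorescent reporter transcripts quantified by capillary electrophoresis after RT-PCR of total RNA. Source cells were HepG2 transiently carrying chimeric NR-GAL4 plus GAL4-UAS reporter units, dosed 24 h. Activity fitted upward relative to DMSO baseline.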

The nature of assay [16]: ATG_SREBP_CIS: Attagene CIS-FACTORIAL HepG2 Assay for human Sterol Regulatory Element Binding (SREBP) (AID 2282962). As to conditions: HepG2 Attagene cis-factorial SREBP reporter, mRNA; actives raise or lower the signal. The procedure, abridged:
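Transfected HepG2 (cis-regulated reporter library, endogenous TFs) → compound 24 h → total RNA → oligo(dT) RT → reporter-specific PCR → FAM primer extension, HpaI cut → CE fluorescence. Fit bidirectional vs DMSO.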

Assay [17] has as its target Glucocorticoid receptor (Homo sapiens) (UniProt P04150). Put plainly: ATG_GR_TRANS: Attagene TRANS-FACTORIAL HepG2 Assay for human Glucocorticoid Receptor (GR) (AID 2282978; active = hit-call score of the fitted dose curve at least 0.9, where 1 is the maximum;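 also: activators score as hits since higher reporter transcript over DMSO is fitted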). As to conditions: HepG2 Attagene TRANS GR reporter, mRNA transcription. The procedure, abridged: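 HepG2 transient transfection, multiple reporter units, GAL4-UAS under NR-GAL4 chimera control. 24 h treatment. Reporter mRNA by RT-PCR/CE fluorescence, DMSO as negative control.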

In assay [18] the target is Nuclear receptor subfamily 1 group I member 3 (Homo sapiens) (UniProt Q14994). Put plainly: ATG_CAR_TRANS: Attagene TRANS-FACTORIAL HepG2 Assay for human Constitutive Androstane Receptor (CAR) (AID 2282969; active = hit-call score of the fitted dose curve at least 0.9, where 1 is the maximum;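 also: activators raise reporter mRNA above DMSO so AC50 marks induction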). As to conditions: HepG2 Attagene TRANS-FACTORIAL CAR reporter. A digest of the protocol: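 HepG2 cells transiently transfected with multiplexed GAL4-UAS reporter units expressing chimeric NR-Gal4 proteins; compound exposure 24 h. Reporter mRNA measured by RT-PCR, 6-FAM labelling, HpaI digestion and capillary electrophoresis; gain-of-signal fitted against DMSO baseline.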
Sequence of Nuclear receptor subfamily 1 group I member 3 (Homo sapiens) (Q14994 whole entry, looked up, the tested form may be a part): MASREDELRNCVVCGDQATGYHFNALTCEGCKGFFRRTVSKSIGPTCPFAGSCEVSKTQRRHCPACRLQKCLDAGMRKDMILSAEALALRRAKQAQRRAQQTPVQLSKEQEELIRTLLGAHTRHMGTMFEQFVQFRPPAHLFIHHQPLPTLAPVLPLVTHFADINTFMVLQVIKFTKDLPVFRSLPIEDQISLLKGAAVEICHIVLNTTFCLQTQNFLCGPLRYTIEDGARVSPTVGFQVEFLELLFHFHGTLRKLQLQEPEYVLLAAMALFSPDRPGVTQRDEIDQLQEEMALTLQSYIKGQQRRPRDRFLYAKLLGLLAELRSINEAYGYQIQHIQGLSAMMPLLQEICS

Assay [19] has as its target X-box-binding protein 1 (Homo sapiens) (UniProt P17861). Put plainly: ATG_Xbp1_CIS: Attagene CIS-FACTORIAL HepG2 Assay for human X-box Binding Protein 1 (XBP1) (AID 2282972). As to conditions: HepG2 XBP1 cis-element reporter, Attagene multiplex; actives raise or lower the signal. A digest of the protocol: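 HepG2, transient MRTU transfection (cis-promoter driven), 24 h compound exposure. Total RNA → oligo(dT) RT → PCR → 6-FAM labeling → HpaI cut → CE. Bidirectional fit vs DMSO.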

A short description of assay [20]: ATG_M_19_TRANS: Attagene TRANS-FACTORIAL HepG2 Assay for M19 Transcription Factor (Internal Marker) (AID 2282974; active = hit-call score of the fitted dose curve at least 0.9, where 1 is the maximum). As to conditions: HepG2 Attagene TRANS-FACTORIAL M19 internal marker reporter. The procedure, abridged: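 Gain-of-signal in reporter mRNA, relative to DMSO, was scored from capillary electrophoresis fluorescence. HepG2 cells carried transiently transfected multiple reporter transcription units and were incubated with test chemicals for 24 h.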

Sequence of Bile acid receptor (Homo sapiens) (Q96RI1 whole entry, looked up, the tested form may be a part): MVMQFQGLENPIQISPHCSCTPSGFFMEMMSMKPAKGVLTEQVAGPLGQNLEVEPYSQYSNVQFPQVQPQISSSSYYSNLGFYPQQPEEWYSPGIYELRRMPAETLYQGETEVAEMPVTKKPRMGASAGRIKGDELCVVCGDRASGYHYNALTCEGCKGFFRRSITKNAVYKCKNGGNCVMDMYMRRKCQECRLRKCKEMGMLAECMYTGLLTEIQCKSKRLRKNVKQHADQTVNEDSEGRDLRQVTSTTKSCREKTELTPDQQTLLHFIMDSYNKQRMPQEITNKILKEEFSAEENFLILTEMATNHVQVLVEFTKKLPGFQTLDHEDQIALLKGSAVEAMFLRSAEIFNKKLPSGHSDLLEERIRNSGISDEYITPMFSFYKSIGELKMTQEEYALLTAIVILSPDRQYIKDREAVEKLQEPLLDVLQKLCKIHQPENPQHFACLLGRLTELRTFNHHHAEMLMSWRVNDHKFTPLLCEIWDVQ
Sequence of Glucocorticoid receptor (Homo sapiens) (P04150 whole entry, looked up, the tested form may be a part): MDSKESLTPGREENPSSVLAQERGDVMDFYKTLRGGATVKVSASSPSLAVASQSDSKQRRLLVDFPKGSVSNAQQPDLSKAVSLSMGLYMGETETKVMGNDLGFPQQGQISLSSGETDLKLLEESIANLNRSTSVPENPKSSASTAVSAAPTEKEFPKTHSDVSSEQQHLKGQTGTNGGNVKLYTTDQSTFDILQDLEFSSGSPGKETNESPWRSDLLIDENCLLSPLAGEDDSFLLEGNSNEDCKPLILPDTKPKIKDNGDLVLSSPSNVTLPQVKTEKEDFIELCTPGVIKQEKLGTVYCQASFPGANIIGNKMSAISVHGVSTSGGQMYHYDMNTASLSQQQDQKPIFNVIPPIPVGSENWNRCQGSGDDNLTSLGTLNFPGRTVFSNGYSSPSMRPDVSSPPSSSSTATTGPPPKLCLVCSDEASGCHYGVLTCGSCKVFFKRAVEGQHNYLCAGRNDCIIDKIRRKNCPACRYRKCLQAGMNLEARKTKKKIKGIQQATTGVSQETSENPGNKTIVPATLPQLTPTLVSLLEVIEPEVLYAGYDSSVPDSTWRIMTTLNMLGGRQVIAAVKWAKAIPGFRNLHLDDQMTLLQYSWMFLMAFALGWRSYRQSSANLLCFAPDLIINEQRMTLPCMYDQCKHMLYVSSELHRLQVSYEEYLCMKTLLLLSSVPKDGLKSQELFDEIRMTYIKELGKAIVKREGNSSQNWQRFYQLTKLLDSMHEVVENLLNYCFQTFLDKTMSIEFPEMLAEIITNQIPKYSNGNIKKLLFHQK
Sequence of Transcription factor Sp1 (Homo sapiens) (P08047 whole entry, looked up): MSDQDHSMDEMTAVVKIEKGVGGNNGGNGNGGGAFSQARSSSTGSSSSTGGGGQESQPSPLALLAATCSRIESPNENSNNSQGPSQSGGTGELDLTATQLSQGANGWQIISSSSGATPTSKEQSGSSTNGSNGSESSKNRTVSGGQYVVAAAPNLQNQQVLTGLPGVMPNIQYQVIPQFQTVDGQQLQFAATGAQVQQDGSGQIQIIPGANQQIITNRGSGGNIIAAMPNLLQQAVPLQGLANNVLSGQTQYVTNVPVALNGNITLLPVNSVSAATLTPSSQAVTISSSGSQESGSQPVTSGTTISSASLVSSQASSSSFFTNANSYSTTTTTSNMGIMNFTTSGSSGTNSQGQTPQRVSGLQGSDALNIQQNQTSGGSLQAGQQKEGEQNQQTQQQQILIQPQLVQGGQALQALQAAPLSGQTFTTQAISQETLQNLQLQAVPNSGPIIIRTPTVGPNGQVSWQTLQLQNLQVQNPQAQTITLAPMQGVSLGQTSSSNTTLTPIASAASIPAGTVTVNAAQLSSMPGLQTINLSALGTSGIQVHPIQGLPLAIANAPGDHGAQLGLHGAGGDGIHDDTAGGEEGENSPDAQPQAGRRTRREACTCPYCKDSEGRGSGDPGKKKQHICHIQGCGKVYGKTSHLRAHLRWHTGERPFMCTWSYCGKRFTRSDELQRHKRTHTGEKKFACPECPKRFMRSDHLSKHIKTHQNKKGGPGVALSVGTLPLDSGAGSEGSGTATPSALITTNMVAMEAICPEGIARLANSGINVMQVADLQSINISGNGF
Sequence of Signal transducer and activator of transcription 3 (Homo sapiens) (P40763 whole entry, looked up): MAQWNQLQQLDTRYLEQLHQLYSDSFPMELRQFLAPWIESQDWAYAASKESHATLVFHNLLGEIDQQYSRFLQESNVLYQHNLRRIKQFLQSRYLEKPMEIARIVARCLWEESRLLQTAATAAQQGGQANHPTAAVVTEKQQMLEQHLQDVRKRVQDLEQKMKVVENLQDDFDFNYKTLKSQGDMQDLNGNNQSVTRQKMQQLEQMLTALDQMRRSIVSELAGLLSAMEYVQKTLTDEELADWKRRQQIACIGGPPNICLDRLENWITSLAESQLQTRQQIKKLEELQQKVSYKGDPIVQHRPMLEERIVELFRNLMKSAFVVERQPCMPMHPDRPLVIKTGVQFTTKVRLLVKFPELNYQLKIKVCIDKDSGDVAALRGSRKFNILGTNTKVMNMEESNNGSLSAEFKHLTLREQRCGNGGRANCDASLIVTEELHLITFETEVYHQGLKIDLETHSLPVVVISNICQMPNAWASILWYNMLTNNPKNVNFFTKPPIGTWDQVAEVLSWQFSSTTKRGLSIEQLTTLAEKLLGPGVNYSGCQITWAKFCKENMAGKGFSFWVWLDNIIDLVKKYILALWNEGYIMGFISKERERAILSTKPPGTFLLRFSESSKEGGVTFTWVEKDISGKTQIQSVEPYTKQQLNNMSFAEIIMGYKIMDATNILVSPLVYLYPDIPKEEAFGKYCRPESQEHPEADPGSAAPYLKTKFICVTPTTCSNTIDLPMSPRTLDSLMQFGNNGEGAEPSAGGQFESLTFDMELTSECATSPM
Sequence of Estrogen receptor (Homo sapiens) (P03372 whole entry, looked up, the tested form may be a part): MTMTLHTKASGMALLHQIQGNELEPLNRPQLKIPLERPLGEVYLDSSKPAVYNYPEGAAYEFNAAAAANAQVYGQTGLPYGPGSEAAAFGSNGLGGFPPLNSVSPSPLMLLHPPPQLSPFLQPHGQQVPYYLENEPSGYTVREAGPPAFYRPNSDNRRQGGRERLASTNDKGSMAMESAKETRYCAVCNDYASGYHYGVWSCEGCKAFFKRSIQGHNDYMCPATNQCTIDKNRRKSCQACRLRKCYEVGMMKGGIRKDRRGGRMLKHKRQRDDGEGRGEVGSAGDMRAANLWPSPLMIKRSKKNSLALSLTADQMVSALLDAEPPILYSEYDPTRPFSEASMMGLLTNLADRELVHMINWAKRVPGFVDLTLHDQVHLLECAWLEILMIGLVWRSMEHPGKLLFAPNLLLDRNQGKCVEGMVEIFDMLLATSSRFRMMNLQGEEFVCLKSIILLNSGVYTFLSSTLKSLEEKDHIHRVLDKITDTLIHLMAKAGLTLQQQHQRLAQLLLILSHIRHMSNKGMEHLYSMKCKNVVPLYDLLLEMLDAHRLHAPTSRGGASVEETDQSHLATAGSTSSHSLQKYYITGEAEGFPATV
Sequence of X-box-binding protein 1 (Homo sapiens) (P17861 whole entry, looked up): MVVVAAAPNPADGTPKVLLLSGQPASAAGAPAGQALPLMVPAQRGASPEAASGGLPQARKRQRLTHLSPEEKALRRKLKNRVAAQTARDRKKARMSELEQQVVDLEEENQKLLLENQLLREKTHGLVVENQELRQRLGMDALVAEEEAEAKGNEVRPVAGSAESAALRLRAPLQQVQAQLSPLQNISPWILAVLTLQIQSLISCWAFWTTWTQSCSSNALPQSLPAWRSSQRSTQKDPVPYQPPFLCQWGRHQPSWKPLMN
Sequence of Estrogen-related receptor gamma (Homo sapiens) (P62508 whole entry, looked up, the tested form may be a part): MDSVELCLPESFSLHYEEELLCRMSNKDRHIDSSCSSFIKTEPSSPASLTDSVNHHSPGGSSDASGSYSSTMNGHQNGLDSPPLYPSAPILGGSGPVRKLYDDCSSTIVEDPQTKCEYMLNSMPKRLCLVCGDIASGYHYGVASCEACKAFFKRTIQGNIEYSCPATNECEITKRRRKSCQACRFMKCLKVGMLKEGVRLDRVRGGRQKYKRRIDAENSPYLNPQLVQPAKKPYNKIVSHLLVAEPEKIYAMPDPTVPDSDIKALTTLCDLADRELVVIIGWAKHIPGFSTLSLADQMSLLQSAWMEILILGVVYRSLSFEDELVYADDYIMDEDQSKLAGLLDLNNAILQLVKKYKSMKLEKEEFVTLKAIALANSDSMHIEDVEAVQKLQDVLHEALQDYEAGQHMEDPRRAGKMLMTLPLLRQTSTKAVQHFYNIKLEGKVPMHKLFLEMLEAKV

As a reminder, the AC50 is the concentration at which the activity in the assay is half-maximal. As for `O=C(N[C@@H](c1ccccc1)[C@@H]1CCCCN1)c1cccc(C(F)(F)F)c1Cl`, the result in assay [1], in assay [2], in [5], in assay [6], in [8] and in [9] was inactive. Also, the call in [11], in [12], in assay [13], in assay [14] and in [15] was inactive. Besides, the AC50 in [3] is 33 µM (active); in [4], 42.7 µM (active); in [7], 16.6 µM (active); in [10], 20.4 µM (active).
For `COC(=O)[C@H]1[C@H]2C[C@@H]3c4[nH]c5cc(OC)ccc5c4CCN3C[C@H]2C[C@@H](OC(=O)c2cc(OC)c(OC)c(OC)c2)[C@@H]1OC`, the call in assay [1], in assay [2], in [3], in assay [4], in assay [5] and in assay [6] was inactive. Moreover, the call in [8], in assay [9] and in [17] was inactive. Moreover, the AC50 in [16] is 3.96 µM (active); in [7], 7.31 µM (active).
In the case of `O=NO`, the result in assay [1], in assay [2], in assay [3], in assay [4], in assay [5] and in [6] was inactive. Also, the molecule was called inactive in assay [7], in [8], in [9], in assay [10], in [18] and in assay [19]. Further, the result in assay [13] was inactive.
As for `Oc1ccc(O)cc1`, the AC50 in assay [1] is 62.5 µM (active); in [4], 29.1 µM (active); in assay [11], 59.9 µM (active); in assay [19], 114 µM (active). Moreover, the outcome in assay [2], in assay [3], in assay [5], in assay [6], in [7] and in assay [8] was inactive. Further, the outcome in assay [9] and in [10] was inactive.
Take `CCCC[C@H]1CN(CC2CCOCC2)C(=O)OC12CCN(C1(C)CCN(C(=O)c3c(C)ncnc3C)CC1)CC2`: the result in assay [1], in [2], in assay [3], in assay [4], in assay [5] and in [6] was inactive. Moreover, the result in assay [7], in [8], in [9], in assay [10], in [18] and in assay [12] was inactive. Besides, the molecule was called inactive in assay [19] and in assay [20].
For `CCc1nc(N)nc(N)c1-c1ccc(Cl)cc1`, the AC50 in assay [1] is 26.8 µM (active); in [2], 42.5 µM (active); in assay [6] it was 100 µM (active); in assay [7], 60.1 µM (active); in assay [10], 100 µM (active); in [19], 147 µM (active). The molecule was called inactive in [3], in assay [4], in [5], in assay [8], in [9] and in assay [11]. The molecule was classed as inactive in assay [17] and in assay [15].
Regarding `CCOCCOCCO`, the molecule was called inactive in assay [1], in assay [2], in assay [3], in [4], in assay [16] and in [5]. The outcome in assay [6], in assay [7], in [8], in assay [9], in assay [12] and in [19] was inactive. The call in [20], in assay [13], in [14] and in assay [17] was inactive.
With `C=CCc1ccc(OC)c(OC)c1`, the result in [1], in assay [2], in assay [3], in assay [4], in assay [5] and in assay [6] was inactive. The outcome in assay [7], in assay [8], in assay [9], in assay [10], in assay [19] and in assay [20] was inactive. In addition, the molecule was called inactive in [17] and in assay [15].
